# The source made the active and inactive calls. Rule for the calls: active = hit-call score of the fitted dose curve at least 0.9, where 1 is the maximum; inactive = score below 0.9.
# Columns and labels:
# [1] = molecular target: Transcription factor E2F1 (Homo sapiens) (UniProt Q01094); assay: ATG_E2F_CIS: Attagene CIS-FACTORIAL HepG2 Assay for human E2F Transcription Factor 1 (AID 2282935); settings: HepG2 Attagene cis-reporter, E2F reporter RNA transcripts; actives raise or lower the signal
# Method in brief: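 Measures reporter transcript levels via RT-PCR with capillary electrophoresis detection in HepG2 cells harboring cis-regulated reporter units; 24 h post-dose; bidirectional curve fitting with DMSO as baseline.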
# [2] = ATG_E_Box_CIS: Attagene CIS-FACTORIAL HepG2 Assay for human Enhancer Box (E-box) (AID 2282936); settings: HepG2 E-box cis-reporter transcription, actives raise or lower the signal
# Method in brief: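 First, HepG2 cells receive multiple cis-regulated reporter constructs by transient transfection. Next, chemicals are applied for 24 h. Finally, reporter mRNA is quantified via RT-PCR and capillary electrophoresis, with DMSO as baseline.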
# [3] = ATG_M_61_CIS: Attagene CIS-FACTORIAL HepG2 Assay for M61 Transcription Factor (Internal Marker) (AID 2282937); settings: HepG2 Attagene CIS-FACTORIAL M61 internal marker reporter; actives raise or lower the signal
# Method in brief: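 Multiplexed reporter mRNA assay, HepG2 human hepatoma cells, 24 h treatment. Signal: FAM-labelled, HpaI-digested RT-PCR fragments by CE. Fit: bidirectional, baseline DMSO.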
# [4] = ATG_EGR_CIS: Attagene CIS-FACTORIAL HepG2 Assay for human Early Growth Response 1 (EGR1) (AID 2282938); settings: HepG2 Attagene CIS-FACTORIAL EGR reporter mRNA; actives raise or lower the signal
# Method in brief: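 Multiplexed cis-reporter system in human hepatoma HepG2 cells, transiently transfected. Cells are dosed for 24 h; reporter transcripts are amplified, fluorescently tagged and sized by capillary electrophoresis, with DMSO as negative control.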
# [5] = ATG_M_19_CIS: Attagene CIS-FACTORIAL HepG2 Assay for M19 Transcription Factor (Internal Marker) (AID 2282939); settings: HepG2 Attagene CIS-FACTORIAL M19 internal marker reporter; actives raise or lower the signal
# Method in brief: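 Following a 24 h exposure, RNA from transfected HepG2 cells was reverse-transcribed, PCR-amplified with reporter-specific primers, end-labelled with 6-FAM and HpaI-digested before capillary separation. Values represent gain or loss versus DMSO.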
# [6] = ATG_ERE_CIS: Attagene CIS-FACTORIAL HepG2 Assay for Estrogen Response Element (ERE) (AID 2282940); settings: HepG2 ERE cis-reporter, Attagene RNA transcript; actives raise or lower the signal
# Method in brief: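 HepG2, transient cis-reporter units, 24 h exposure. RNA isolated, oligo(dT) RT, reporter-specific PCR, FAM extension, HpaI cut, CE detection. Gain/loss-of-signal vs DMSO.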
# [7] = ATG_Ets_CIS: Attagene CIS-FACTORIAL HepG2 Assay for human Erythroblast Transformation Specific (ETS) (AID 2282941); settings: HepG2 ETS cis-reporter transcription, actives raise or lower the signal
# Method in brief: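 Human HepG2 hepatoma cells were transiently transfected with promoter-driven reporter constructs and treated for 24 hours. Reporter transcripts were quantified by RT-PCR with fluorescent primer extension; bidirectional curve fitting used DMSO as reference.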
# [8] = molecular target: Hepatocyte nuclear factor 3-beta (Homo sapiens) (UniProt Q9Y261); assay: ATG_FoxA2_CIS: Attagene CIS-FACTORIAL HepG2 Assay for human Forkhead box A2 (FOXA2) (AID 2282942); settings: HepG2 cis-reporter transcription factor activity, 24 h; actives raise or lower the signal
# Method in brief: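 Multiplexed cis-element reporter assay in transiently transfected HepG2. Twenty-four hours post-dosing, RNA was reverse-transcribed, amplified, FAM-labelled, HpaI-digested and separated by CE. Activity gain or loss relative to DMSO.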
# [9] = ATG_FoxO_CIS: Attagene CIS-FACTORIAL HepG2 Assay for human Forkhead box O (FoxO) (AID 2282943); settings: HepG2 Attagene cis-reporter, FoxO element, mRNA; actives raise or lower the signal
# Method in brief: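 Transfected HepG2 reporter cells exposed to test chemical for 24 h; reporter RNA measured by reverse transcription, PCR and fluorescent capillary electrophoresis; curves fitted for increases and decreases against DMSO.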
# [10] = ATG_GATA_CIS: Attagene CIS-FACTORIAL HepG2 Assay for human GATA Binding Protein (AID 2282944); settings: HepG2 GATA cis-element reporter, Attagene multiplex mRNA; actives raise or lower the signal
# Method in brief: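 DMSO serves as negative control and baseline for bidirectional fitting of reporter mRNA changes. HepG2 cells bearing transiently transfected cis-promoter reporters were exposed 24 h; transcripts detected via RT-PCR and capillary electrophoresis.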
# Chain of Transcription factor E2F1 (Homo sapiens) (Q01094 whole entry, looked up): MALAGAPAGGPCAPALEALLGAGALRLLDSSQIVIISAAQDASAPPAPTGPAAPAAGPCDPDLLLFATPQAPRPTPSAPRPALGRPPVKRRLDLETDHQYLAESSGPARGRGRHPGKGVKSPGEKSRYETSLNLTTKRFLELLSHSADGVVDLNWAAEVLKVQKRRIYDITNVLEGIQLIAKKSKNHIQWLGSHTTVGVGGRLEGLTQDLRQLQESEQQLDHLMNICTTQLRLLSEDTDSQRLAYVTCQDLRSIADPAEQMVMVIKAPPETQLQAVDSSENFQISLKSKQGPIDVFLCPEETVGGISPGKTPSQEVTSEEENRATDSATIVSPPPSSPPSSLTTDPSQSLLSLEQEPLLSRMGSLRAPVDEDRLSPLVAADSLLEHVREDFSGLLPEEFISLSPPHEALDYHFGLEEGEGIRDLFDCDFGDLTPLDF
# Chain of Hepatocyte nuclear factor 3-beta (Homo sapiens) (Q9Y261 whole entry, looked up): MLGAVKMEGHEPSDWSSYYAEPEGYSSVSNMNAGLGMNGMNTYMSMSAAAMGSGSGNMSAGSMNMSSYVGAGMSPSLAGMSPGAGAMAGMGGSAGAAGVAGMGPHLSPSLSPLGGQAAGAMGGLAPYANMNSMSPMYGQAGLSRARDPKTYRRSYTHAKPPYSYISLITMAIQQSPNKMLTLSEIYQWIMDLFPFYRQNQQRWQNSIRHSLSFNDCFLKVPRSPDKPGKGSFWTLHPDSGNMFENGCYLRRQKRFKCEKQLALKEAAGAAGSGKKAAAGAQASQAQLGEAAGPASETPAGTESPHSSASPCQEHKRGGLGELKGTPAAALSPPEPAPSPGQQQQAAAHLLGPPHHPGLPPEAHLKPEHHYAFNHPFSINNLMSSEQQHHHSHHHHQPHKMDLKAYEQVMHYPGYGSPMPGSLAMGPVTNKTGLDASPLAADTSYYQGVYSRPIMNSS
SMILES,outcome [1],outcome [2],outcome [3],outcome [4],outcome [5],outcome [6],outcome [7],outcome [8],outcome [9],outcome [10],AC50 [6],AC50 [1],AC50 [2],AC50 [7],AC50 [9],AC50 [4]
CO[Si](C)(C)OC,inactive,inactive,inactive,inactive,inactive,inactive,inactive,inactive,inactive,inactive,,,,,,
CCCCNC(=S)NCCCC,inactive,inactive,inactive,inactive,inactive,inactive,inactive,inactive,inactive,inactive,,,,,,
NC(=O)Nc1ccccc1,inactive,inactive,inactive,inactive,inactive,inactive,inactive,inactive,inactive,inactive,,,,,,
CCCCCCC=O,inactive,inactive,inactive,inactive,inactive,,inactive,inactive,inactive,inactive,26.7 µM (active),,,,,
C[N+](C)(C)CCCNS(=O)(=O)C(F)(F)C(F)(F)C(F)(F)C(F)(F)C(F)(F)C(F)(F)C(F)(F)C(F)(F)F,inactive,inactive,inactive,inactive,inactive,inactive,inactive,inactive,inactive,inactive,,,,,,
CC(CC=O)CC(C)(C)C (centres undefined),inactive,inactive,inactive,inactive,inactive,inactive,inactive,inactive,inactive,inactive,,,,,,
CCC(=O)C1CC(C(C)C)CC=C1C (centres undefined),inactive,inactive,inactive,inactive,inactive,inactive,inactive,inactive,inactive,inactive,,,,,,
Clc1cc(Cl)c(Cl)c(Cl)c1Cl,inactive,inactive,inactive,inactive,inactive,inactive,inactive,inactive,inactive,inactive,,,,,,
O=C(O[C@@H]1Cc2c(O)cc(O)cc2O[C@@H]1c1cc(O)c(O)c(O)c1)c1cc(O)c(O)c(O)c1,inactive,inactive,inactive,inactive,inactive,inactive,inactive,inactive,inactive,inactive,,,,,,
CC=C(C)C=CC=C(C)C,inactive,inactive,inactive,inactive,inactive,inactive,inactive,inactive,inactive,inactive,,,,,,
CC(C)(C)N,inactive,inactive,inactive,inactive,inactive,inactive,inactive,inactive,inactive,inactive,,,,,,
Cc1ccc(C)c(OCCCC(C)(C)C(=O)O)c1,inactive,inactive,inactive,inactive,inactive,,inactive,inactive,inactive,inactive,75.2 µM (active),,,,,
C[Si]1(C)O[Si](C)(C)O[Si](C)(C)O[Si](C)(C)O[Si](C)(C)O1,inactive,inactive,inactive,inactive,inactive,inactive,inactive,inactive,inactive,inactive,,,,,,
CCOC(=O)[C@H](O)[C@@H](O)C(=O)OCC,inactive,inactive,inactive,inactive,inactive,inactive,inactive,inactive,inactive,inactive,,,,,,
CC(=O)CCC=C(C)C,inactive,inactive,inactive,inactive,inactive,inactive,inactive,inactive,inactive,inactive,,,,,,
CCCCOCCOCCOC(C)=O,inactive,inactive,inactive,inactive,inactive,inactive,inactive,inactive,inactive,inactive,,,,,,
O=C(O)c1cc(O)c2ccccc2c1O,,,inactive,inactive,inactive,,,inactive,,inactive,0.513 µM (active),59.1 µM (active),8.86 µM (active),57.9 µM (active),52 µM (active),
CCCCCCCCCC(C)=O,inactive,inactive,inactive,inactive,inactive,inactive,inactive,inactive,inactive,inactive,,,,,,
COC(=O)c1ccccc1C,inactive,inactive,inactive,inactive,inactive,inactive,inactive,inactive,inactive,inactive,,,,,,
Cc1c[nH]c(=O)[nH]c1=O,inactive,inactive,inactive,inactive,inactive,inactive,inactive,inactive,inactive,inactive,,,,,,
CCN1CCCC1=O,inactive,inactive,inactive,inactive,inactive,inactive,inactive,inactive,inactive,inactive,,,,,,
CCCCCCCC(=O)OCC,inactive,inactive,inactive,inactive,inactive,inactive,inactive,inactive,inactive,inactive,,,,,,
Nc1ccc(C(=O)O)cc1,inactive,inactive,inactive,inactive,inactive,inactive,inactive,inactive,inactive,inactive,,,,,,
Cc1c(O)cccc1O,inactive,inactive,inactive,inactive,inactive,,inactive,inactive,inactive,inactive,61.4 µM (active),,,,,
CC(=O)CCC1=C(C)CCCC1(C)C,inactive,inactive,inactive,inactive,inactive,,,inactive,inactive,inactive,29.8 µM (active),,,,,
CCCCC/C=C\C/C=C\CCCCCCCC(=O)O,inactive,inactive,inactive,,inactive,inactive,inactive,inactive,inactive,inactive,,,,,,72.5 µM (active)

SMILES,outcome [1],outcome [2],outcome [3],outcome [4],outcome [5],outcome [6],outcome [7],outcome [8],outcome [9],outcome [10],AC50 [6],AC50 [1],AC50 [2],AC50 [7],AC50 [9],AC50 [4]
Cc1cc(C)c(C=O)c(C)c1,inactive,inactive,inactive,inactive,inactive,inactive,inactive,inactive,inactive,inactive,,,,,,
C=CCCCCCCCCOC(C)=O,inactive,inactive,inactive,inactive,inactive,inactive,inactive,inactive,inactive,inactive,,,,,,
Nc1ccc(Cl)c(N)c1,inactive,inactive,inactive,inactive,inactive,inactive,inactive,inactive,inactive,inactive,,,,,,
CC1=NN(c2ccc(S(=O)(=O)O)cc2)C(=O)C1N=Nc1ccccc1 (centres undefined),inactive,inactive,inactive,inactive,inactive,inactive,,inactive,inactive,inactive,,,,,,
O=C(OCCc1ccccc1)c1ccccc1,inactive,inactive,inactive,inactive,inactive,inactive,inactive,inactive,inactive,inactive,,,,,,
CCCCCCCOC(=O)c1ccc(O)cc1,inactive,,inactive,inactive,inactive,,,inactive,inactive,inactive,19.3 µM (active),,54.3 µM (active),,,
C1CNCCN1,inactive,inactive,inactive,inactive,inactive,inactive,,inactive,inactive,inactive,,,,,,
CC1CCC(=O)C1=O (centres undefined),inactive,inactive,inactive,inactive,inactive,inactive,,inactive,inactive,inactive,,,,,,
COC(C=C(C)CCC=C(C)C)OC,inactive,inactive,inactive,inactive,inactive,inactive,inactive,inactive,inactive,inactive,,,,,,
CCCCC1C(=O)N(c2ccccc2)N(c2ccccc2)C1=O,inactive,inactive,inactive,inactive,inactive,inactive,inactive,inactive,inactive,inactive,,,,,,
CC(CCC(=O)O)(c1ccc(O)cc1)c1ccc(O)cc1,inactive,inactive,inactive,inactive,inactive,,inactive,inactive,inactive,inactive,50.4 µM (active),,,,,
C=C[Si](OCCOC)(OCCOC)OCCOC,inactive,inactive,inactive,inactive,inactive,inactive,,inactive,inactive,inactive,,,,,,
CC(c1cc(C(C)(C)C)cc(C(C)(C)C)c1O)c1cc(C(C)(C)C)cc(C(C)(C)C)c1O,inactive,inactive,inactive,inactive,inactive,inactive,inactive,inactive,inactive,inactive,,,,,,
CC1=CC=C(C(C)C)CC1,inactive,inactive,inactive,inactive,inactive,inactive,,inactive,inactive,inactive,,,,,,
Cc1c(Cl)cccc1Cl,inactive,inactive,inactive,inactive,inactive,inactive,,inactive,inactive,inactive,,,,,,
C=CCNCC=C,inactive,inactive,inactive,inactive,inactive,inactive,inactive,inactive,inactive,inactive,,,,,,
CCCCC(CC)COS(=O)(=O)O (centres undefined),inactive,inactive,inactive,inactive,inactive,inactive,,inactive,inactive,inactive,,,,,,
Oc1ccc(-c2ccccc2)c(Cl)c1,inactive,inactive,inactive,,inactive,,inactive,inactive,inactive,inactive,9.09 µM (active),,,,,53.9 µM (active)
CCCSSCCC,inactive,inactive,inactive,inactive,inactive,inactive,inactive,inactive,inactive,inactive,,,,,,
Oc1c(Cl)cc(Cl)c(Cl)c1Cl,inactive,inactive,inactive,,inactive,inactive,inactive,inactive,inactive,inactive,,,,,,100 µM (active)
CCC1COC(=O)O1 (centres undefined),inactive,inactive,inactive,inactive,inactive,inactive,inactive,inactive,inactive,inactive,,,,,,
CC(C)c1ccc(O)c(C(C)C)c1,inactive,inactive,inactive,inactive,inactive,,inactive,inactive,inactive,inactive,41.2 µM (active),,,,,
C=CC(=O)OCC(C)OCC(C)OCC(C)OC(=O)C=C (centres undefined),inactive,,inactive,,inactive,inactive,,inactive,,inactive,,,68.6 µM (active),60.1 µM (active),100 µM (active),79.7 µM (active)
Nc1ccc(C(=O)OCCCOC(=O)c2ccc(N)cc2)cc1,inactive,inactive,inactive,inactive,inactive,inactive,,inactive,inactive,inactive,,,,,,
CC(C)(CO)COC(=O)C(C)(C)CO,inactive,inactive,inactive,inactive,inactive,inactive,inactive,inactive,inactive,inactive,,,,,,
CCN1CN(CC)CN(CC)C1,inactive,inactive,inactive,inactive,inactive,inactive,,inactive,inactive,inactive,,,,,,

# Source: PubChem BioAssay (EPA / NIEHS)
